According to the supplement of paper PMC8728848:
This excerpt belongs to a sample that is enriched for the strongest signals.

Key:
Assay in all cases: glycan array binding signal (z-score within array); higher = stronger binding
Details in all cases: glycan notation: IUPAC condensed, linker removed
[1] = biological target: Fuc(a1-2)Gal(b1-3)GlcNAc(b1-3)Gal(b1-4)Glc
Summary of the method: (§1)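 The binding signal is a Z-score computed within each array. Data were drawn from 3228 arrays in the Consortium for Functional Glycomics database, restricted to those with a known protein sequence. Scores were averaged over arrays of the same protein sequence at different concentrations or buffers, and over linkers, and negative values can be taken as non-binding.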

[2] = biological target: Fuc(a1-2)Gal(b1-3)[Fuc(a1-4)]GlcNAc(b1-2)Man(a1-3)[Fuc(a1-2)Gal(b1-3)[Fuc(a1-4)]GlcNAc(b1-2)Man(a1-6)]Man(b1-4)GlcNAc(b1-4)GlcNAc
Summary of the method: as §1

Fuc(a1-2)Gal(b1-4)Glc6S = biological target: Fuc(a1-2)Gal(b1-4)Glc6S
Summary of the method: as §1

[3] = biological target: Fuc(a1-2)Gal(b1-4)[Fuc(a1-3)]GlcNAc
Summary of the method: as §1

[4] = biological target: Fuc(a1-2)Gal(b1-4)[Fuc(a1-3)]GlcNAc(b1-2)Man(a1-3)[Fuc(a1-2)Gal(b1-4)[Fuc(a1-3)]GlcNAc(b1-2)Man(a1-6)]Man(b1-4)GlcNAc(b1-4)GlcNAc
Summary of the method: as §1

[5] = biological target: Fuc(a1-2)Gal(b1-4)[Fuc(a1-3)]GlcNAc(b1-3)Gal(b1-4)[Fuc(a1-3)]GlcNAc(b1-3)Gal(b1-4)[Fuc(a1-3)]GlcNAc
Summary of the method: as §1

[6] = biological target: Fuc(a1-2)[Gal(a1-3)]Gal(b1-4)Glc
Summary of the method: as §1

[7] = biological target: Fuc(a1-3)[Gal(b1-4)]GlcNAc(b1-4)Gal(b1-4)[Fuc(a1-3)]GlcNAc(b1-4)Gal(b1-4)[Fuc(a1-3)]GlcNAc
Summary of the method: as §1

[8] = biological target: Fuc(a1-3)[Neu5Ac(a2-3)]Gal(b1-4)GlcNAc(b1-3)GalNAc
Summary of the method: as §1

Fuc(a1-4)GlcNAc = biological target: Fuc(a1-4)GlcNAc
Summary of the method: as §1

[9] = biological target: Gal(a1-3)Gal(b1-4)[Fuc(a1-3)]GlcNAc(b1-2)Man(a1-3)[Gal(a1-3)Gal(b1-4)[Fuc(a1-3)]GlcNAc(b1-2)Man(a1-6)]Man(b1-4)GlcNAc(b1-4)GlcNAc
Summary of the method: as §1

Gal(a1-3)GalNAc = biological target: Gal(a1-3)GalNAc
Summary of the method: as §1

Gal(b1-3)GlcNAc = biological target: Gal(b1-3)GlcNAc
Summary of the method: as §1

[10] = biological target: Gal(b1-4)GlcNAc(b1-2)Man(a1-3)[Man(a1-6)]Man(b1-4)GlcNAc(b1-4)GlcNAc
Summary of the method: as §1

[11] = biological target: Gal(b1-4)GlcNAc(b1-2)[Gal(b1-4)GlcNAc(b1-4)]Man(a1-3)[Gal(b1-4)GlcNAc(b1-2)Man(a1-6)]Man(b1-4)GlcNAc(b1-4)GlcNAc
Summary of the method: as §1

Gal4S6S(b1-4)GlcNAc = biological target: Gal4S6S(b1-4)GlcNAc
Summary of the method: as §1

[12] = biological target: GlcNAc(a1-4)Gal(b1-4)GlcNAc
Summary of the method: as §1

[13] = biological target: GlcNAc(b1-2)Man(a1-3)[GlcNAc(b1-2)Man(a1-6)]Man(b1-4)GlcNAc(b1-4)[Fuc(a1-6)]GlcNAc
Summary of the method: as §1

GlcNAc(b1-3)Gal = biological target: GlcNAc(b1-3)Gal
Summary of the method: as §1

[14] = biological target: GlcNAc(b1-3)[GlcNAc(b1-6)]Gal(b1-4)GlcNAc
Summary of the method: as §1

[15] = biological target: Man(a1-2)Man(a1-2)Man(a1-6)[Man(a1-3)]Man
Summary of the method: as §1

[16] = biological target: Man(a1-2)Man(a1-3)[Man(a1-2)Man(a1-6)]Man
Summary of the method: as §1

[17] = biological target: Man(a1-2)Man(a1-3)[Man(a1-2)Man(a1-6)]Man(a1-6)[Man(a1-2)Man(a1-2)Man(a1-3)]Man
Summary of the method: as §1

[18] = biological target: Man(a1-2)Man(a1-3)[Man(a1-6)]Man(a1-6)[Man(a1-2)Man(a1-3)]Man(b1-4)GlcNAc(b1-4)GlcNAc
Summary of the method: as §1

[19] = biological target: Man(a1-2)Man(a1-6)[Man(a1-3)]Man(a1-6)[Man(a1-2)Man(a1-2)Man(a1-3)]Man
Summary of the method: as §1

[20] = biological target: Man(a1-2)Man(a1-6)[Man(a1-3)]Man(a1-6)[Man(a1-2)Man(a1-2)Man(a1-3)]Man(b1-4)GlcNAc(b1-4)GlcNAc
Summary of the method: as §1

Man(a1-3)[Man(a1-6)]Man = biological target: Man(a1-3)[Man(a1-6)]Man
Summary of the method: as §1

Man(b1-4)GlcNAc = biological target: Man(b1-4)GlcNAc
Summary of the method: as §1

[21] = biological target: Neu5Ac(a2-3)Gal(b1-4)GlcNAc(b1-3)Gal(b1-4)GlcNAc(b1-3)Gal(b1-4)GlcNAc
Summary of the method: as §1

[22] = biological target: Neu5Ac(a2-6)Gal(b1-4)GlcNAc(b1-3)Gal(b1-4)GlcNAc
Summary of the method: as §1

B1: DGL (Dioclea grandiflora), P08902 (protein)
chain: ADTIVAVELDSYPNTDIGDPNYPHIGIDIKSIRSKSTARWNMQTGKVGTVHISYNSVAKRLSAVVSYSGSSSTTVSYDVDLNNVLPEWVRVGLSATTGLYKETNTILSWSFTSKLKTNSIADENSLHFSFHKFSQNPKDLILQGDAFTDSDGNLELTKVSSSGDPQGNSVGRALFYAPVHIWESSAVVASFDATFTFLIKSPDREPADGITFFIANTDTSIPSGSGGRLLGLFPDAN
B1 was tested, and the “glycan array binding signal (z-score)” value [1] was -0.177, the “glycan array binding signal (z-score)” value [2] was -0.169 and the “glycan array binding signal (z-score)” value (Fuc(a1-2)Gal(b1-4)Glc6S) was -0.172. The “glycan array binding signal (z-score)” value [3] was -0.176, the “glycan array binding signal (z-score)” value [4] was -0.144 and the “glycan array binding signal (z-score)” value [5] was -0.168. The “glycan array binding signal (z-score)” value [6] was -0.177, the “glycan array binding signal (z-score)” value [7] was -0.182 and the “glycan array binding signal (z-score)” value [8] was -0.072. For the same binder, the “glycan array binding signal (z-score)” value (Fuc(a1-4)GlcNAc) was -0.175, the “glycan array binding signal (z-score)” value [9] was -0.175 and the “glycan array binding signal (z-score)” value (Gal(a1-3)GalNAc) was -0.173. For the same binder, the “glycan array binding signal (z-score)” value (Gal(b1-3)GlcNAc) was -0.172, the “glycan array binding signal (z-score)” value [10] was -0.151 and the “glycan array binding signal (z-score)” value [11] was -0.161. For the same binder, the “glycan array binding signal (z-score)” value (Gal4S6S(b1-4)GlcNAc) was -0.183, the “glycan array binding signal (z-score)” value [12] was -0.176 and the “glycan array binding signal (z-score)” value [13] was 0.316. For the same binder, the “glycan array binding signal (z-score)” value (GlcNAc(b1-3)Gal) was -0.178, the “glycan array binding signal (z-score)” value [14] was -0.183 and the “glycan array binding signal (z-score)” value [15] was 5.91. For the same binder, the “glycan array binding signal (z-score)” value [16] was 9.67, the “glycan array binding signal (z-score)” value [17] was 3.48 and the “glycan array binding signal (z-score)” value [18] was 6.68. For the same binder, the “glycan array binding signal (z-score)” value [19] was 7.91, the “glycan array binding signal (z-score)” value [20] was 6.41 and the “glycan array binding signal (z-score)” value (Man(a1-3)[Man(a1-6)]Man) was 3.63. The “glycan array binding signal (z-score)” value (Man(b1-4)GlcNAc) was -0.186, the “glycan array binding signal (z-score)” value [21] was -0.183 and the “glycan array binding signal (z-score)” value [22] was -0.178.
